Results published in PubChem BioAssay (NCI).
Compounds without any hit were thinned out: in the full panel of roughly 79,000, 15% have a hit. A number with no mark means an inactive call. Calls of active or inactive are those of the source. Cut-off read from the data, not from the text of the source: active = growth inhibition above about 70%; inactive = the rest.

What was measured:
[1] = NCI Yeast Anticancer Drug Screen. Data for the rad50 strain (AID 155);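 note: 0% = growth of vehicle-only cultures of the same strain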; details: S. cerevisiae rad50 strain growth inhibition; at 50.0 µM; active compounds read high
Outline: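 Readout: growth inhibition relative to vehicle-treated cultures. Compound exposure was carried out in a genetically defined yeast strain deficient in DNA damage repair.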

[2] = NCI Yeast Anticancer Drug Screen. Data for the mec2-1 strain (AID 157); details: S. cerevisiae mec2-1 strain, at 50.0 µM, active compounds read high
Outline: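 Growth inhibition is read against vehicle-treated controls after compound exposure of the mec2-1 yeast strain, which is defective in DNA damage repair or cell cycle control.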

[3] = NCI Yeast Anticancer Drug Screen. Data for the sgs1 mgt1 strain (AID 161);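 note: 0% = growth of cultures given vehicle only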; details: S. cerevisiae sgs1 mgt1 strain, at 50.0 µM, active compounds read high
Outline: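 Yeast cells carrying a defined DNA-repair defect were exposed to test compounds. Growth inhibition was measured relative to vehicle-treated controls.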

[4] = NCI Yeast Anticancer Drug Screen. Data for the cln2 rad14 strain (AID 165);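 note: 0% = growth equal to vehicle treated cultures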; details: S. cerevisiae cln2 rad14 strain, at 50.0 µM, active compounds read high
Outline: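 Growth inhibition, relative to vehicle-treated controls, is the read-out. The test organism is a yeast strain with defined genetic alterations, cln2 rad14.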

[5] = NCI Yeast Anticancer Drug Screen. Data for the bub3 strain (AID 167); details: S. cerevisiae bub3 mutant strain, at 50.0 µM, active compounds read high
Outline: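 Readout: yeast growth inhibition, expressed relative to vehicle-only wells. The test organism is a mutant strain from a panel with lesions in DNA repair or checkpoint genes.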

[6] = NCI Yeast Anticancer Drug Screen. Data for the mlh1 rad18 strain (AID 175); details: S. cerevisiae mlh1 rad18 strain growth inhibition; at 50.0 µM; active compounds read high
Outline: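 Cells of a genetically altered yeast strain, deficient in DNA damage repair, were treated with compound. Their growth was then compared with that of vehicle-treated cultures to give inhibition.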

Structure (SMILES)	growth inhibition [1]	growth inhibition [2]	growth inhibition [3]	growth inhibition [4]	growth inhibition [5]	growth inhibition [6]
CC(=O)OC(c1ccccc1Cl)C(Cl)(Cl)Cl (configuration not stated)	-16.9%	-9.35%	-4.65%	-39.9%	-14.2%	-5.55%
C=CCSc1nc2ccccc2c(=O)n1-c1cc(OC)c(Cl)cc1OC	9%	-20.9%	15.1%	8.45%	42.5%	-9.25%
CN1C(=O)C2(c3ccccc31)C1CC3C(CO1)C1C2C3(CO)CN1C#N (configuration not stated)	34.1%	12.9%	-39.2%	1.1%	-22.1%	-6.8%
COC(=O)C1C(C)N1P(=O)(OC)OC (configuration not stated)	7.3%	3.65%	-7.55%	-44%	-4.3%	6.6%
Cn1nnc(-c2nnn(C)n2)n1	-19.1%	-12.5%	-8.65%	-14.8%	-15.9%	-19.6%
CC1OC(=O)C2CC3CCCCC3C(/C=C/C3CCCC(C)N3C)C12 (configuration not stated)	1.2%	-11.2%	-11.2%	28.4%	-10.4%	-2.35%
Cc1ccc(C(=O)Nc2ccc(CP(=O)(O)O)cc2)cc1NC(=O)Nc1cc(C(=O)Nc2ccc(CP(=O)(O)O)cc2)ccc1C	3.55%	-10.6%	-30.1%	11.9%	-29.1%	7.45%
CCOP(=O)(O)OCC.[Y]	13.6%	7.3%	6.5%	-16.8%	6.5%	11.2%
C=CCP(c1ccccc1)c1ccccc1	-2%	-3.75%	-8.65%	8%	9.1%	-13.5%
COC(=O)CP(=O)(OC)OCC(F)(F)F (configuration not stated)	-32.8%	-14.4%	-23.5%	-6%	-33.6%	-25.3%
CCOP(=O)(OCC)C(C)(C)OC(=O)NC#N	-24.2%	-63.5%	-36.2%	-8.85%	-13.6%	-28.8%
CCOP(=O)(OCC)C(N)Cc1c[nH]c2ccccc12 (configuration not stated)	13.9%	-5.85%	-16.8%	16.4%	11.6%	4.9%
[N-]=[N+]=Nc1ccnc2cc(Cl)ccc12	-29.9%	-5.55%	-9.05%	-68%	-5.45%	-10.7%
[C-]#[O+].[C-]#[O+].[C-]#[O+].[C-]#[O+].[Fe].[N-]=C(C(F)(F)F)C(F)(F)F	-16.4%	-19.8%	-11.7%	-0.25%	-11.2%	-25.4%
Cc1ccc(C(O)(c2ccc(C)cc2)c2ccccn2)cc1	-6.65%	16.9%	-7%	-13.8%	9.45%	-35%
C[N+]1(C)C2CC(O)CC1C1OC12 (configuration not stated)	-4.35%	5.15%	1.45%	2.85%	-3.75%	4.45%
CCOP(O)(=S)OCC.[Sm]	1.65%	-14.6%	-7.65%	-43.1%	-17.9%	-15.8%
CC1CN=C(Nc2ccc(F)cc2F)S1 (configuration not stated)	-9.1%	-8.6%	-65.7%	-24.4%	12.5%	-36.6%
ClCCN(CCCl)c1ccc2c(c1)Cc1cc(Br)ccc1-2	15%	2%	40.7%	30.8%	2.6%	6.9%
C[N+](C)(Cc1ccccc1[N+](=O)[O-])c1ccc(N(CCCl)CCCl)cc1	-7.8%	-8.15%	-4.2%	-16.7%	-22.3%	12.6%
Cc1cccc(CCl)c1	-7.05%	-46.3%	-23.3%	-0.45%	-40.9%	-23.4%

Structure (SMILES)	growth inhibition [1]	growth inhibition [2]	growth inhibition [3]	growth inhibition [4]	growth inhibition [5]	growth inhibition [6]
CN(C)c1ccc([N+](=O)[O-])c([N+](=O)[O-])c1	-14.8%	-12.5%	-7.75%	7.95%	-12.4%	-3.05%
CC(C)c1ccc(CCN)cc1	6.25%	3.5%	-19.8%	-0.2%	5.65%	-6.1%
CNN(C)P(=O)(Oc1ccccc1)N(C)NC	5.5%	-7.3%	-9.15%	7.9%	-2.1%	-5.15%
CC1(C)CC(N2CCCCC2)=CC(=[N+]2CCCCC2)C1	-6.55%	-2%	22.3%	0.1%	-5.85%	-10.6%
[C-]#[O+].[C-]#[O+].[C-]#[O+].[C-]#[O+].[Cr].c1ccc(P(CCP(CCP(c2ccccc2)c2ccccc2)c2ccccc2)CCP(c2ccccc2)c2ccccc2)cc1 (configuration not stated)	20.7%	23.2%	29.2%	16.8%	21.4%	31.6%
CCCC[S][Sn]([CH2]CCC)([CH2]CCC)[S]CCCC	95.8% (active)	92.3% (active)	94.7% (active)	89.2% (active)	93.2% (active)	95.5% (active)
CC1(C(=N)N)CCOC1=O (configuration not stated)	4.4%	18.5%	-10.8%	4.5%	-1%	7.55%
Cc1ccc(C)c(OP(=O)(Oc2cc(C)ccc2C)Oc2cc(C)ccc2C)c1	-29.8%	-42.5%	-15.6%	8.85%	-18%	-36.9%
CC([NH-])C(=O)O.[Cl][Pt][Cl] (configuration not stated)	-25.6%	-9.6%	-24.9%	7.55%	-10.6%	-9.55%
CC1(C)N(C(=S)Nc2ccccc2)C1(C)C	6.45%	1.3%	5.25%	-26.2%	-5.2%	5.8%
O=S(=O)(c1ccccc1)N1CC1CI (configuration not stated)	3.45%	2.7%	13.9%	10.6%	7.9%	1.75%
O=C1CCN(C2(c3ccccc3)CCCCC2)CC1	3.85%	-4.1%	3.55%	-5.1%	-8.85%	-1.35%
CCC1(c2ccc(C)cc2)C(=O)NC(=S)NC1=O	6.1%	-8.15%	17.2%	28.6%	14%	11.8%
[NH-]C(CCC(N)=O)C(=O)O.[NH-]C(CCC(N)=O)C(=O)O.[Pd+2] (configuration not stated)	-14.6%	-3.2%	-7.55%	-71.6%	-1.1%	-8.1%
c1ccc(-c2ccc[n+](CC[n+]3cccc(-c4ccccn4)c3)c2)nc1	0.3%	-9.4%	-25.4%	-11.4%	-0.1%	8.45%
N#CCN(CC#N)[N+](=O)[O-]	6.8%	-4.95%	-14.2%	-6%	-26.3%	0.4%
N#CCCCCN=[N+]=[N-]	-4%	27.1%	-12.6%	3.25%	20.4%	-8.35%
Clc1cccc(Cl)c1NC1=NCCS1	-11.7%	-20.8%	12.7%	6.1%	-2.25%	6.45%
Cc1ccc(OP(=O)(Oc2ccc(C)cc2)Oc2ccc(C)cc2)cc1.Cc1ccc(OP(=O)(Oc2ccc(C)cc2)Oc2ccc(C)cc2)cc1.[Cl][Cr]([Cl])[Cl]	-1.05%	-3.05%	-2.1%	-7%	0.9%	4.45%
Cc1ccc2c(c1)N(CCCl)c1c(ccc3ccccc13)S2	-6.55%	-10%	-6.55%	-67.9%	22.2%	-6.6%
c1ccc2c(c1)SCCC2NC1=NCCO1 (configuration not stated)	-15.2%	-13.6%	-9%	9.45%	8.7%	-36.3%
